Our source for the growth inhibition values is PubChem BioAssay (NCI).

SMILES strings stand for the structures. About 79,000 compounds went through this panel and 15% of them were active in at least one assay; those are over-represented in the sample as a whole. Unmarked numbers belong to inactive results. The source made the active and inactive calls. Cut-off read from the data, not from the text of the source: active = growth inhibition above about 70%; inactive = the rest.

A short description of assay [1]: NCI Yeast Anticancer Drug Screen. Data for the rad50 strain (AID 155).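 Note: 0% = growth of vehicle-only cultures of the same strain.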 The note with it: S. cerevisiae rad50 strain growth inhibition, hits give high values. A digest of the protocol:
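Growth of the mutant yeast was measured after compound exposure and referenced to vehicle-treated cultures.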

The nature of assay [2]: NCI Yeast Anticancer Drug Screen. Data for the mec2-1 strain (AID 157). Particulars: S. cerevisiae mec2-1 strain, hits give high values. A digest of the protocol: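 Strain: mec2-1 (DNA repair/cell cycle alteration). Compound exposure, then growth measured; inhibition expressed relative to vehicle.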
Assay [3] in a line: NCI Yeast Anticancer Drug Screen. Data for the sgs1 mgt1 strain (AID 161).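 Note: 0% = growth of cultures given vehicle only.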 Particulars: S. cerevisiae sgs1 mgt1 strain, hits give high values. A digest of the protocol:
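Inhibition of yeast growth, normalised to vehicle-treated controls, is reported for a strain bearing genetic alterations in DNA damage repair.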

The nature of assay [4]: NCI Yeast Anticancer Drug Screen. Data for the cln2 rad14 strain (AID 165).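 Note: 0% = growth equal to vehicle treated cultures.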 The note with it: S. cerevisiae cln2 rad14 strain, hits give high values. The gist of the method:
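Compounds are applied to the cln2 rad14 yeast strain, and growth is then compared with that of vehicle-treated cultures to give inhibition.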

Assay [5] is described as follows: NCI Yeast Anticancer Drug Screen. Data for the bub3 strain (AID 167). Particulars: S. cerevisiae bub3 mutant strain, hits give high values. A digest of the protocol:
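Whole-cell yeast assay. The mutant strain was incubated with compounds, and growth inhibition was determined by comparison with vehicle-treated cells.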

Assay [6] can be described thus: NCI Yeast Anticancer Drug Screen. Data for the mlh1 rad18 strain (AID 175). The note with it: S. cerevisiae mlh1 rad18 strain growth inhibition, hits give high values. The gist of the method: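 Read-out is yeast growth inhibition, calculated against vehicle-only controls. The compound was applied to a strain engineered with DNA damage repair alterations.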
Setting [7] is: at 5.0 µM (retest, dose inferred, filed as 0.5).
The mark [8] stands for this setting: at 50.0 µM (retest, dose inferred, filed as 5.0).

Regarding `C1=C(c2c(-c3ccccc3)[nH]c3ccccc23)Cc2ccccc21`, the growth inhibition in assay [1] (setting [7]) was 3%; in assay [1] (setting [8]), 93% (active); in assay [1] (at 50.0 µM), 12.6%; in assay [2] (setting [7]) it was 0%; in assay [2] (setting [8]), 95% (active); in assay [2] (at 50.0 µM), 43.7%. Moreover, the growth inhibition in assay [3] (setting [7]) is 0%; in assay [3] (setting [8]), 54%; in assay [3] (at 50.0 µM) it was 62.1%; in assay [4] (setting [7]) it was -12%; in assay [4] (setting [8]), 93% (active); in assay [4] (at 50.0 µM), 30.2%. The growth inhibition was -3% in assay [5] (setting [7]); 58% in assay [5] (setting [8]); 71.4% (active) in assay [5] (at 50.0 µM); 3% in assay [6] (setting [7]); 93% (active) in assay [6] (setting [8]); 54.8% in assay [6] (at 50.0 µM).
As to `FC(F)(F)c1ccc(Nc2ccc(C(F)(F)F)cc2)cc1`, the growth inhibition in assay [1] (setting [7]) is 9%; in assay [1] (setting [8]), 100% (active); in assay [1] (at 50.0 µM), 99.6% (active); in assay [2] (setting [7]), -17%; in assay [2] (setting [8]) it was 100% (active); in assay [2] (at 50.0 µM), 99.8% (active). For the same compound, the growth inhibition is 12% in assay [3] (setting [7]); 100% (active) in assay [3] (setting [8]); 99.6% (active) in assay [3] (at 50.0 µM); -5% in assay [4] (setting [7]); 100% (active) in assay [4] (setting [8]); 99.6% (active) in assay [4] (at 50.0 µM). The growth inhibition is -3% in assay [5] (setting [7]); 99% (active) in assay [5] (setting [8]); 99.7% (active) in assay [5] (at 50.0 µM); 12% in assay [6] (setting [7]); 100% (active) in assay [6] (setting [8]); 99.8% (active) in assay [6] (at 50.0 µM).
With `CS(=O)(=O)N1C(=O)C2C3CCC(O3)C2C1=O` (configuration not stated), the growth inhibition in assay [1] (setting [7]) is -142%; in assay [1] (setting [8]) it was 91% (active); in assay [1] (at 50.0 µM) it was 73.5% (active); in assay [2] (setting [7]), -46%; in assay [2] (setting [8]) it was 71% (active); in assay [2] (at 50.0 µM), 57.7%. For the same compound, the growth inhibition in assay [3] (setting [7]) was -61%; in assay [3] (setting [8]) it was 52%; in assay [3] (at 50.0 µM), 26.4%; in assay [4] (setting [7]), -56%; in assay [4] (setting [8]), 73% (active); in assay [4] (at 50.0 µM), 19.5%. Moreover, the growth inhibition was -74% in assay [5] (setting [7]); 64% in assay [5] (setting [8]); 40.8% in assay [5] (at 50.0 µM); -145% in assay [6] (setting [7]); 75% (active) in assay [6] (setting [8]); 42.6% in assay [6] (at 50.0 µM).
Consider `CCC(=O)C(CC)(c1ccc(OC(C)=O)cc1)c1ccc(OC(C)=O)cc1`, for which the growth inhibition was 13% in assay [1] (setting [7]); 82% (active) in assay [1] (setting [8]); -20.3% in assay [1] (at 50.0 µM); 24% in assay [2] (setting [7]); 73% (active) in assay [2] (setting [8]); -1.2% in assay [2] (at 50.0 µM). Also, the growth inhibition is 9% in assay [3] (setting [7]); 75% (active) in assay [3] (setting [8]); 53.1% in assay [3] (at 50.0 µM); 9% in assay [4] (setting [7]); 33% in assay [4] (setting [8]); 14.7% in assay [4] (at 50.0 µM). The growth inhibition is 9% in assay [5] (setting [7]); 59% in assay [5] (setting [8]); 35.1% in assay [5] (at 50.0 µM); 21% in assay [6] (setting [7]); 93% (active) in assay [6] (setting [8]); -1.85% in assay [6] (at 50.0 µM).
Turning to `O=[N+]([O-])C(=C1Nc2ccccc2N1)C(Cl)=C(Cl)Cl`, the growth inhibition in assay [1] (setting [7]) is 10%; in assay [1] (setting [8]) it was 8%; in assay [1] (at 50.0 µM) it was -4.9%; in assay [2] (setting [7]), 10%; in assay [2] (setting [8]) it was 15%; in assay [2] (at 50.0 µM), 3.3%. In addition, the growth inhibition in assay [3] (setting [7]) is 13%; in assay [3] (setting [8]) it was 22%; in assay [3] (at 50.0 µM) it was 9.85%; in assay [4] (setting [7]) it was 10%; in assay [4] (setting [8]), 10%; in assay [4] (at 50.0 µM) it was -13.8%. For the same compound, the growth inhibition in assay [5] (setting [7]) is 11%; in assay [5] (setting [8]), 12%; in assay [5] (at 50.0 µM) it was -2.55%; in assay [6] (setting [7]) it was 15%; in assay [6] (setting [8]) it was 16%; in assay [6] (at 50.0 µM) it was 11%.
As for `CCNc1nc(C(F)(F)F)nc2nc[nH]c12`, the growth inhibition in assay [1] (setting [7]) is 3%; in assay [1] (setting [8]), -5%; in assay [1] (at 50.0 µM), 6.15%; in assay [2] (setting [7]), 1%; in assay [2] (setting [8]) it was 4%; in assay [2] (at 50.0 µM), -5.75%. For the same compound, the growth inhibition in assay [3] (setting [7]) was -22%; in assay [3] (setting [8]), -5%; in assay [3] (at 50.0 µM) it was -20.1%; in assay [4] (setting [7]), -5%; in assay [4] (setting [8]), 0%; in assay [4] (at 50.0 µM), 92.7% (active). Further, the growth inhibition was -4% in assay [5] (setting [7]); -4% in assay [5] (setting [8]); 3.4% in assay [5] (at 50.0 µM); -3% in assay [6] (setting [7]); -9% in assay [6] (setting [8]); 39.9% in assay [6] (at 50.0 µM).
For the compound `COC(=O)c1ccc2c(c1)CC1(C2)Cc2ccccc2C1=O` (configuration not stated), the growth inhibition is 14% in assay [1] (setting [7]); 88% (active) in assay [1] (setting [8]); 68% in assay [1] (at 50.0 µM); -20% in assay [2] (setting [7]); 92% (active) in assay [2] (setting [8]); 77% (active) in assay [2] (at 50.0 µM). The growth inhibition was -4% in assay [3] (setting [7]); 84% (active) in assay [3] (setting [8]); 83.5% (active) in assay [3] (at 50.0 µM); -37% in assay [4] (setting [7]); 64% in assay [4] (setting [8]); 57.5% in assay [4] (at 50.0 µM). Moreover, the growth inhibition in assay [5] (setting [7]) is 6%; in assay [5] (setting [8]) it was 98% (active); in assay [5] (at 50.0 µM), 87.1% (active); in assay [6] (setting [7]) it was -17%; in assay [6] (setting [8]) it was 94% (active); in assay [6] (at 50.0 µM) it was 79.5% (active).
Consider `c1ccc2c(c1)OCC(CNCCNCC1COc3ccccc3O1)O2` (configuration not stated), for which the growth inhibition in assay [1] (setting [7]) was 51%; in assay [1] (setting [8]), 69%; in assay [1] (at 50.0 µM), 72% (active); in assay [2] (setting [7]) it was 69%; in assay [2] (setting [8]) it was 79% (active); in assay [2] (at 50.0 µM), 57.9%. Further, the growth inhibition in assay [3] (setting [7]) was 70% (active); in assay [3] (setting [8]), 86% (active); in assay [3] (at 50.0 µM), 87.5% (active); in assay [4] (setting [7]) it was 45%; in assay [4] (setting [8]), 63%; in assay [4] (at 50.0 µM), 87% (active). Besides, the growth inhibition in assay [5] (setting [7]) was 43%; in assay [5] (setting [8]) it was 55%; in assay [5] (at 50.0 µM), 58.3%; in assay [6] (setting [7]) it was 75% (active); in assay [6] (setting [8]), 74% (active); in assay [6] (at 50.0 µM), 67.2%.
As to `O=C1C=C(Br)C(=O)C12CCc1ccccc12` (configuration not stated), the growth inhibition in assay [1] (setting [7]) was 99% (active); in assay [1] (setting [8]) it was 99% (active); in assay [1] (at 50.0 µM) it was 99.7% (active); in assay [2] (setting [7]), 100% (active); in assay [2] (setting [8]) it was 99% (active); in assay [2] (at 50.0 µM), 99.8% (active). The growth inhibition is 93% (active) in assay [3] (setting [7]); 100% (active) in assay [3] (setting [8]); 99.5% (active) in assay [3] (at 50.0 µM); 99% (active) in assay [4] (setting [7]); 99% (active) in assay [4] (setting [8]); 99.3% (active) in assay [4] (at 50.0 µM). Further, the growth inhibition was 99% (active) in assay [5] (setting [7]); 99% (active) in assay [5] (setting [8]); 99.6% (active) in assay [5] (at 50.0 µM); 99% (active) in assay [6] (setting [7]); 99% (active) in assay [6] (setting [8]); 99.5% (active) in assay [6] (at 50.0 µM).
